Screens as filed in PubChem BioAssay.
Shown are actives, neighbours in structure and some others; about 3.9% of the full set was active somewhere.
TWEAK-Fn14 inh = TWEAK-Fn14 signaling inhibition. 360,000 tested, 2% active. inhibition, % at 10 µM. TWEAK-stimulated Fn14 reporter cells, luciferase luminescence, 8 h; in the data active = inhibition above about 50%
TROY NFkB inh = inhibitors of TROY-dependent NF-kB signaling | inhibition, % at 10 µM | 360,000 tested, 0.98% active | Q293 LMP1-TROYcd NF-kB luciferase reporter, 4 h;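 active = compounds whose plate-normalised and pattern-corrected inhibition of the luciferase reporter signal at the single screening dose is 50% or more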
HSP90 refold inh = blocks HSP90-mediated luciferase refolding in reticulocyte lysate. Rabbit reticulocyte lysate, luciferase refolding luminescence, 3 h. inhibition, % at 5.6 µM. 290,000 tested, 0.91% active. AID 1789;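 active = inhibition above the screen-wide mean plus 3 SD, computed separately per campaign, cut at about 16% in these data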;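 also: 0% = DMSO wells and 100% = 60 µM geldanamycin wells; inhibitors lower the luminescence because luciferase stays unfolded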
C8 TRAIL sens = sensitizes caspase-8 expressing cells to TRAIL; NB7+C8 cells + TRAIL, ATPlite viability luminescence; AID 624354; 360,000 tested, 1% active; inhibition (viability loss, TRAIL sensitization), % at 10 µM;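 active = compounds causing at least 50% loss of cell viability in the single-dose screen, relative to plate controls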
HIF-2a inh = blocks HIF-2a reporter activity | 360,000 tested, 0.72% active | AID 624352 | 786-0 RCC cells HIF-2a reporter, luciferase luminescence, overnight | inhibition, % at 18.8 µM;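 active = inhibition of the luminescence signal of 40% or more relative to plate controls, in a single-dose primary screen at 18.75 µM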
aSyn UTR inh = MLPCN primary screen, SNCA 5' untranslated region | alpha-synuclein 5'UTR reporter, inhibitor activity | inhibition, % (tested at 7.5 µM) | 300,000 tested, 0.82% active | AID 1813; in the data active = inhibition above about 60%;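 also: H4 neuroglioblastoma cells stably carrying SNCA 5'UTR luciferase fusion; 0% = DMSO wells and 100% = positive control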
Mdm2 MdmX conf = confirmation of inhibitors of human Mdm2/MdmX interaction, set 2 | shares compounds with HIF-2a inh | SaOS-2 split-luciferase Mdm2/MdmX complementation, luminescence | inhibition, % at 8 µM | 740 tested, 99% active;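 active = mean inhibition of the luminescence signal across two replicates at or above 26 percent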
HIF-2a conf = confirmation of HIF-2a inhibitors. shares compounds with HIF-2a inh. inhibition, % at 18.8 µM. 1,800 tested, 56% active. 786-0 RCC cells, HIF-2a luciferase reporter luminescence, overnight;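 active = mean inhibition across four replicates of at least 40 percent at the single tested concentration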
HIF-1a cs = inhibits HIF-1a reporter, a counter-screen for HIF-2a inhibitors; MiaPaCa-2 HIF-1a luciferase reporter, desferoxamine, overnight; shares compounds with HIF-2a inh; 1,800 tested, 72% active; inhibition, % at 18.8 µM;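 active = mean inhibition of the reporter signal across four replicates at the single tested dose of 50% or more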
Active calls of the source: *; / = not tested or not shown.

SMILES	TWEAK-Fn14 inh	TROY NFkB inh	HSP90 refold inh	C8 TRAIL sens	HIF-2a inh	aSyn UTR inh	Mdm2 MdmX conf	HIF-2a conf	HIF-1a cs
Cc1cccc(C(=O)Nc2ccc(C(=O)/C=C/c3ccncc3)cc2)c1	-13	58*	7	19	88*	-160	/	-77	105*
C[C@H](CO)N1C[C@H](C)[C@@H](CN(C)C(=O)Cc2ccccc2)OCCCC[C@H](C)Oc2ccc(NC(=O)NC3CCCCC3)cc2C1=O	0	6	/	-6	0	/	/	/	/
COc1ccc(NC(=O)c2cc([N+](=O)[O-])ccc2O)cc1	104*	87*	81*	91*	71*	85*	/	86*	102*
CCNC(=O)C1(C)CCCN1Cc1c(F)cccc1F (stereo not drawn)	4	1	/	5	1	/	/	/	/
CCOC(=O)[C@]12CCC=C1N(Cc1ccco1)C(=O)[C@H](CC(=O)NCc1ccc(OC)c(OC)c1)C2	-5	-3	/	-22	1	/	/	/	/
Cc1ccc(NC(=O)c2cc(CC(C)C)nc3ccccc23)cc1	-17	4	5	3	18	47	94*	/	/
O=C1/C(=C/c2ccccc2[N+](=O)[O-])COc2ccccc21	94*	33	-3	-24	61*	-114	/	-104	103*
c1cncc(CNc2ncnc3ccc(-c4ccoc4)cc23)c1	84*	47	/	17	11	/	87*	/	/
CCOC(=O)C(CC)(CC)C(=O)/C=C/c1cccc(Br)c1	59*	2	-2	-10	87*	-74	/	69*	104*
Cc1ccc(-c2cc(C(=O)N3CCOCC3)c3ccccc3n2)cc1	-5	-18	6	16	-57	1	/	/	/
COc1ccc(CN2C(=O)CCC2(C)c2nnnn2-c2ccc3c(c2)OCCO3)cc1 (stereo not drawn)	8	3	/	10	-1	/	/	/	/
CCN(CC)CCNc1cc(C)c(C#N)c2nc3ccccc3n12	-31	-7	3	-12	2	-21	/	/	/
CN(C(=O)/C=C/c1ccc([N+](=O)[O-])s1)c1ccccc1	41	-16	2	1	62*	-82	/	61*	90*
[O-]/[N+](=C/c1cccnc1)c1ccc(Br)cc1	-13	-39	0	9	-208	-95	/	/	/
CC12CCC(C(N)C1=O)C2(C)C (stereo not drawn)	15	7	/	-6	-5	/	/	/	/
COc1ccc(CCC(=O)Nc2nc3ccccc3[nH]2)cc1OC	-1	10	-2	41	-34	-22	/	/	/
O=C(Nc1ccc(-c2nnc3n2CCCCC3)cc1)c1cc2ccccc2o1	2	-4	-2	-7	-6	6	/	/	/
CCN(CC)Cc1c(O)ccc2c1O/C(=C\C=C\c1ccccc1)C2=O	63*	-9	2	5	66*	-438	14	/	/
c1ccc(CNc2nc(NCc3ccccc3)c3ccccc3n2)cc1	10	78*	2	53*	26	106*	103*	/	/
O=C(C(c1ccccc1)C(O)c1ccccc1)N1CCOCC1 (stereo not drawn)	23	1	/	-8	5	/	/	/	/
Brc1ccc2ncnc(NCc3ccccc3)c2c1	82*	54*	2	14	25	12	90*	/	/
CCN(CC)C(=O)CSc1ncnc2c1cnn2Cc1ccccc1	12	5	2	-11	1	-14	/	/	/
Fc1ccc(COc2ccccc2CNCc2ccncc2)cc1	14	2	3	8	7	-6	/	/	/
Cc1cc(F)ccc1S(=O)(=O)Nc1ccccc1C(=O)Nc1ccccc1-c1nc2ccccc2[nH]1	102*	70*	-3	26	3	-33	97*	/	/
N#CC1(NC(=O)Cn2ncc(Cl)c(Cl)c2=O)CCCCC1	78*	55*	/	93*	87*	-206	/	59*	107*
SMILES	TWEAK-Fn14 inh	TROY NFkB inh	HSP90 refold inh	C8 TRAIL sens	HIF-2a inh	aSyn UTR inh	Mdm2 MdmX conf	HIF-2a conf	HIF-1a cs
Cc1ccc(C(=O)c2c(NC(=O)CSc3nnc(N)s3)sc3c2CCCC3)cc1	50	-14	15	-1	61*	11	/	2	63*
CCOc1ccc(Nc2nc(N)nc(CCl)n2)cc1	18	-49	10	92*	-125	96*	103*	/	/
C=C(C(=O)c1ccccc1)C(c1ccccc1)C(C)C(=O)c1ccccc1 (stereo not drawn)	51*	-14	4	23	81*	-9	/	45*	96*
COc1cccc(-c2csc3ncnc(Sc4nnnn4C)c23)c1	75*	38	/	7	47*	/	/	43*	98*
O=C(CCCN1C(=O)/C(=C/c2cccs2)SC1=S)NNC(=O)c1cccnc1	-2	14	0	14	14	-9	/	/	/
O=C(CN1CCOCC1)OCCCC1CCCCC1	-4	-14	1	-2	16	0	/	/	/
CCSc1nnc(NC(=O)c2nc(S(=O)(=O)Cc3ccc(F)cc3)ncc2Cl)s1	99*	-2	1	23	88*	10	/	-29	97*
Cc1cc(Cl)n2c(nc3cc(F)c(F)cc32)c1C#N	69*	36	5	74*	95*	39	/	58*	100*
Cc1ccc(N(NC(=O)C(O)(c2ccccc2)c2ccccc2)C(=O)CCl)cc1	46	-12	-1	54*	50*	-1	102*	32	99*
Nc1cc(-c2cccc([N+](=O)[O-])c2)[nH]n1	-8	7	-1	-3	-4	-50	/	/	/
N/C(=N\OC(=O)c1ccccc1Cl)c1cccc([N+](=O)[O-])c1	20	6	12	15	-240	-67	/	/	/
O=C1C(Cl)=C(N2CCN(Cc3ccccc3)CC2)C(=O)N1Cc1ccccc1	1	17	1	5	40*	8	/	2	26
CCOC(=O)CSCc1nc(-c2ccc(Cl)cc2)oc1C	-1	-30	1	4	50*	40	/	54*	44
Cc1cc(C)c(Cn2c(=O)[nH][nH]c2=O)cc1Cn1c(=O)[nH][nH]c1=O	-9	11	/	-8	1	/	/	/	/
